The values below come from PubChem BioAssay (EPA / NIEHS).

Activity calls are given as the source filed them. Rule for the calls: active = hit-call score of the fitted dose curve at least 0.9, where 1 is the maximum; inactive = score below 0.9.

Common to all, as to settings: mRNA level, 48 h; actives raise or lower the signal
Read-out in test [1]: ATP-citrate lyase (ACLY), ACLY (gene 47)
Kind of test: LTEA_HepaRG_ACLY: Life Technologies and Expression Analysis (LTEA) Assay for ATP-citrate lyase (ACLY) using HepaRG (AID 2283466). The essentials:
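HepaRG, 48 h exposure, 8-pt half-log dilutions (top 100 uM), 0.5% DMSO. Readout: ACLY mRNA, TaqMan qRT-PCR, housekeeping-normalized (ACTB/GAPDH/POLR2A). Bidirectional curve fit vs DMSO.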

Read-out in test [2]: Alkaline Phosphatase, Placental (ALPP) gene, ALPP (gene 250)
Kind of test: LTEA_HepaRG_ALPP: Life Technologies and Expression Analysis (LTEA) Assay for Alkaline Phosphatase, Placental (ALPP) gene using HepaRG (AID 2283468).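 For AC50: differentiated human HepaRG liver cells in serum-free induction medium.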 Put shortly: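 Using human liver HepaRG cells, chemicals are tested in duplicate over 48 h at half-log concentrations topping at 100 uM; phenobarbital 1 mM serves as induction control. ALPP mRNA change by qRT-PCR, bidirectional fit against vehicle.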

Read-out in test [3]: Bcl-2 (BAD) gene, BAD (gene 572)
In words: LTEA_HepaRG_BAD: Life Technologies and Expression Analysis (LTEA) Assay for Bcl-2 (BAD) gene using HepaRG (AID 2283469). The essentials:
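BAD transcript change, measured by qRT-PCR against three housekeeping genes and fitted in both directions relative to 0.5% DMSO, after 48 h chemical treatment of human HepaRG liver cells at concentrations up to 100 uM.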

Read-out in test [4]: Bcl-2 (BAX) gene, BAX (gene 581)
Kind of test: LTEA_HepaRG_BAX: Life Technologies and Expression Analysis (LTEA) Assay for Bcl-2 (BAX) gene using HepaRG (AID 2283470). The essentials: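 HepaRG (human liver), 48 h exposure, duplicate wells. 8-pt curve, half-log from 100 uM, 0.5% DMSO. BAX transcript by TaqMan qRT-PCR; ACTB/GAPDH/POLR2A normalization; gain or loss vs DMSO baseline.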

Read-out in test [5]: adenosine kinase (ADK) gene, ADK (gene 132)
In words: LTEA_HepaRG_ADK: Life Technologies and Expression Analysis (LTEA) Assay for adenosine kinase (ADK) gene using HepaRG (AID 2283471). Put shortly: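 Differentiated HepaRG cells dosed 48 h in serum-free induction medium, 0.5% DMSO vehicle, eight half-log concentrations from 100 uM, in duplicate. ADK mRNA by TaqMan qRT-PCR normalised to ACTB, GAPDH, POLR2A; bidirectional fit versus DMSO.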

Read-out in test [6]: Alpha-fetoprotein (AFP) gene, AFP (gene 174)
Kind of test: LTEA_HepaRG_AFP: Life Technologies and Expression Analysis (LTEA) Assay for Alpha-fetoprotein (AFP) gene using HepaRG (AID 2283472). Put shortly:
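HepaRG, single lot; 48 h post-plating -> serum-free induction medium; cpd 8-pt, 100 uM top, half-log, 0.5% DMSO, duplicate, 48 h. RNA -> qRT-PCR AFP, norm ACTB/GAPDH/POLR2A. Bidirectional fit vs DMSO.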

Read-out in test [7]: BCL2L11 (gene 10018)
Kind of test: LTEA_HepaRG_BCL2L11: Life Technologies and Expression Analysis (LTEA) Assay for Bcl-2 (BCL2L11) gene using HepaRG (AID 2283473). The essentials:
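Human hepatic HepaRG cultures are treated 48 h with test chemicals (maximum 100 uM, 0.5% DMSO vehicle). Expression of BCL2L11 is measured by qRT-PCR against ACTB, GAPDH and POLR2A, with activity in either direction scored relative to vehicle.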

Read-out in test [8]: Apolipoprotein A-V (APOA5) gene, APOA5 (gene 116519)
In words: LTEA_HepaRG_APOA5: Life Technologies and Expression Analysis (LTEA) Assay for Apolipoprotein A-V (APOA5) gene using HepaRG (AID 2283474). The essentials:
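Concentration-response of APOA5 expression in HepaRG: eight half-log doses to 100 uM, 48 h, qRT-PCR normalized to ACTB/GAPDH/POLR2A, bidirectional fitting with 0.5% DMSO as baseline.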

Read-out in test [9]: Apoptosis regulator Bcl-2 (Homo sapiens) (UniProt P10415)
Kind of test: LTEA_HepaRG_BCL2: Life Technologies and Expression Analysis (LTEA) Assay for Bcl-2 gene using HepaRG (AID 2283475). Put shortly:
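HepaRG, plated 48 h then switched to serum-free induction medium; dosed 48 h, 8 conc. (max 100 uM, half-log steps), duplicate, 0.5% DMSO. Lysis in RLT, RNA isolated, TaqMan qRT-PCR for BCL2; ACTB/GAPDH/POLR2A normalisation; bidirectional fit vs DMSO.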

Read-out in test [10]: Bcl-2 (BID) gene, BID (gene 637)
Kind of test: LTEA_HepaRG_BID: Life Technologies and Expression Analysis (LTEA) Assay for Bcl-2 (BID) gene using HepaRG (AID 2283476). Put shortly:
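Transcript levels of BID, measured by qRT-PCR and normalized to three housekeeping genes, were fitted bidirectionally against DMSO controls. Cells were HepaRG, dosed 48 h at up to 100 uM.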

Read-out in test [11]: Caspase-3 (Homo sapiens) (UniProt P42574)
Kind of test: LTEA_HepaRG_CASP3: Life Technologies and Expression Analysis (LTEA) Assay for cysteine-aspartic acid protease (CASP3) using HepaRG (AID 2283477). The essentials:
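Transcript-level assay: CASP3 mRNA in human HepaRG after 48 h treatment, eight half-log concentrations from 100 uM in 0.5% DMSO, quantified by qRT-PCR.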

Read-out in test [12]: Cytochrome P450 (CYP24A1), CYP24A1 (gene 1591)
In words: LTEA_HepaRG_CYP24A1: Life Technologies and Expression Analysis (LTEA) Assay for Cytochrome P450 (CYP24A1) using HepaRG (AID 2283478). The essentials: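 Gene expression of CYP24A1 by TaqMan qRT-PCR in HepaRG after 48 h treatment, highest concentration 100 uM; activity fitted in both directions relative to DMSO vehicle.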

Read-out in test [13]: Cytochrome P450 (CYP1A2), CYP1A2 (gene 1544)
In words: LTEA_HepaRG_CYP1A2: Life Technologies and Expression Analysis (LTEA) Assay for Cytochrome P450 (CYP1A2) using HepaRG (AID 2283479). Put shortly: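 In duplicate wells, HepaRG cultures maintained in 0.5% DMSO were treated 48 h across an 8-point, half-log series topping at 100 uM; phenobarbital (1 mM) served as induction control. Expression was read by qRT-PCR.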

Read-out in test [14]: cysteine-aspartic acid protease (CASP8), CASP8 (gene 841)
In words: LTEA_HepaRG_CASP8: Life Technologies and Expression Analysis (LTEA) Assay for cysteine-aspartic acid protease (CASP8) using HepaRG (AID 2283480). Put shortly:
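HepaRG, 48 h exposure, duplicate wells; 8 conc, half-log from 100 uM, 0.5% DMSO. Serum-free induction medium. CASP8 mRNA by TaqMan qRT-PCR, norm. ACTB/GAPDH/POLR2A; gain/loss fitted vs DMSO.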

Read-out in test [15]: Cytochrome P450 (CYP2B6), CYP2B6 (gene 1555)
In words: LTEA_HepaRG_CYP2B6: Life Technologies and Expression Analysis (LTEA) Assay for Cytochrome P450 (CYP2B6) using HepaRG (AID 2283481). The essentials:
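Human HepaRG, 48 h dosing, 0.5% DMSO vehicle, top dose 100 uM. CYP2B6 transcript by qRT-PCR, housekeeping-normalized, bidirectional curve fit.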

Read-out in test [16]: Cytochrome P450 2C19 (Homo sapiens) (UniProt P33261)
Kind of test: LTEA_HepaRG_CYP2C19: Life Technologies and Expression Analysis (LTEA) Assay for CYP2C19 using HepaRG (AID 2283482). The essentials:
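Endpoint: CYP2C19 mRNA change, bidirectional fit vs 0.5% DMSO. Cells: HepaRG, 48 h exposure, eight-point series topping at 100 uM. Quantitation: qRT-PCR normalized to ACTB, GAPDH, POLR2A.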

Read-out in test [17]: CYP2C8 (gene 1558)
In words: LTEA_HepaRG_CYP2C8: Life Technologies and Expression Analysis (LTEA) Assay for CYP2C8 using HepaRG (AID 2283483). Put shortly:
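CYP2C8 mRNA induction or loss, by qRT-PCR normalized to ACTB/GAPDH/POLR2A, is read in HepaRG cells after 48 h treatment. Concentrations run from 100 uM down in half-log dilutions, with 0.5% DMSO as vehicle and baseline.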

Read-out in test [18]: CYP2C9 (gene 1559)
In words: LTEA_HepaRG_CYP2C9: Life Technologies and Expression Analysis (LTEA) Assay for CYP2C9 using HepaRG (AID 2283484). Put shortly:
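Cells plated 48 h, switched to serum-free induction medium, then treated in duplicate for 48 h at eight concentrations (max 100 uM, 0.5% DMSO). RNA then analysed by qRT-PCR for CYP2C9; curves fitted in both directions relative to DMSO.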

Read-out in test [19]: Peroxisomal acyl-coenzyme A oxidase 1 (ACOX1) gene, ACOX1 (gene 51)
In words: LTEA_HepaRG_ACOX1: Life Technologies and Expression Analysis (LTEA) Assay for Peroxisomal acyl-coenzyme A oxidase 1 (ACOX1) gene using HepaRG (AID 2283467). The essentials:
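Measured by qRT-PCR against three housekeeping genes: ACOX1 transcript change in human HepaRG cells after 48 h dosing. Concentrations ran up to 100 uM in half-log steps. Curves were fitted bidirectionally relative to 0.5% DMSO.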

Read-out in test [20]: CYP2E1 (gene 1571)
In words: LTEA_HepaRG_CYP2E1: Life Technologies and Expression Analysis (LTEA) Assay for CYP2E1 using HepaRG (AID 2283485). The essentials: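 Human liver line HepaRG, plated 48 h, then serum-free induction medium + chemical x 48 h; 8-pt CRC from 100 uM, half-log, 0.5% DMSO, n=2. Readout: CYP2E1 mRNA qRT-PCR vs ACTB/GAPDH/POLR2A; bidirectional fit vs DMSO.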

Sequence of Cytochrome P450 2C19 (Homo sapiens) (P33261 whole entry, looked up): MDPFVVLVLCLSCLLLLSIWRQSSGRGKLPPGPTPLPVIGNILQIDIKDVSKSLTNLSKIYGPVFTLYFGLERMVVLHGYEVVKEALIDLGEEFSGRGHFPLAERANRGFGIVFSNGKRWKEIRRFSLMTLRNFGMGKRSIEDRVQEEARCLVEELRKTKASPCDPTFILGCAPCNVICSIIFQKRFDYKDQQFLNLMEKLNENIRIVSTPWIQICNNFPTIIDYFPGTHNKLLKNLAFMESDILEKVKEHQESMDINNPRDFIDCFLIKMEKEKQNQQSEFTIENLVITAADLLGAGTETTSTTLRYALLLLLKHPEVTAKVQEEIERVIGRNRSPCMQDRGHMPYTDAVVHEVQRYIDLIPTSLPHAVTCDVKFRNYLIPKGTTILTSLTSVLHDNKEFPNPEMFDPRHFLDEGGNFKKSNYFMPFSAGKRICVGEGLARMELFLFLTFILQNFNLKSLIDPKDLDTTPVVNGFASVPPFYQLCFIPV
Sequence of Caspase-3 (Homo sapiens) (P42574 whole entry, looked up): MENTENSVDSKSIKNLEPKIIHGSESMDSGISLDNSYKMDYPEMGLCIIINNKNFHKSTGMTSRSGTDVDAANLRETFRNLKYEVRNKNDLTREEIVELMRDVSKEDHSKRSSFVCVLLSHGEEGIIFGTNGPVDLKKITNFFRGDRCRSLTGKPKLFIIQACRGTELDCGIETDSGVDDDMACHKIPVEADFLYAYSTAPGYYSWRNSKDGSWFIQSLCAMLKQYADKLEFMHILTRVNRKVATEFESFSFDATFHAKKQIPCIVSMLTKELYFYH
Sequence of Apoptosis regulator Bcl-2 (Homo sapiens) (P10415 whole entry, looked up): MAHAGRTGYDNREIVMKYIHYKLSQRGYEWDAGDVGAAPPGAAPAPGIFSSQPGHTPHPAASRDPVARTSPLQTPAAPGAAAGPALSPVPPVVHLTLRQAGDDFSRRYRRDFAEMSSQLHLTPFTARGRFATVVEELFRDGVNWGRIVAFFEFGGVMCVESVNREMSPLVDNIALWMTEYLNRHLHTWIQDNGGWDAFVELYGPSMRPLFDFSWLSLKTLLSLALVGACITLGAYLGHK

`OC(CCl)CCl`: the result in test [1], in [2], in test [3], in test [4], in [5] and in test [6] was inactive. Also, the molecule was classed as inactive in test [7], in [8], in test [9], in test [10], in test [11] and in test [12]. For the same molecule, the call in test [13], in [14], in test [15], in test [16], in test [17] and in [18] was inactive.
With `CNC(C)=O`, the molecule was called inactive in [1], in test [19], in [2], in [3], in test [4] and in [6]. For the same molecule, the call in test [7], in [8], in [9], in test [10], in test [11] and in test [12] was inactive. Also, the call in [13], in test [14], in test [16], in test [17], in test [18] and in test [20] was inactive.
As to `CC(C)c1nnc2ccc(-c3ocnc3-c3cc(F)ccc3F)cn12`, the molecule was classed as inactive in test [1], in [19], in test [3], in test [4], in [5] and in [7]. Also, the result in [9], in test [10], in test [11], in test [12], in test [13] and in [14] was inactive. Moreover, the AC50 (usually the concentration giving half of the maximal activity seen) in test [2] is 39.6 µM (active); in test [6], 50 µM (active); in test [8], 56.3 µM (active); in test [15], 0.619 µM (active); in test [16], 91.6 µM (active); in test [17], 82.6 µM (active). In addition, the AC50 in [18] is 71.7 µM (active); in test [20] it was 22.2 µM (active).
On to `CCCCC(CC)C(=O)OCCOCCOCCOC(=O)C(CC)CCCC` (configuration not stated), for which the call in test [1], in [19], in [2], in [3], in [4] and in test [5] was inactive. In addition, the molecule was classed as inactive in test [6], in test [7], in [8], in test [9], in test [10] and in test [11]. The molecule was called inactive in [12], in test [13], in [14], in [15], in test [16] and in test [17]. Also, the outcome in [18] was inactive.
Take `CCCCCCCCN(C)C`: the molecule was classed as inactive in test [1], in test [19], in test [2], in [3], in test [4] and in test [5]. Also, the result in [6], in test [7], in test [8], in test [9], in [10] and in [11] was inactive. Also, the result in test [12], in test [13], in test [14], in [16], in test [17] and in test [18] was inactive.
`O=S(=O)(O)c1ccc(N=Nc2c(O)ccc3cc(S(=O)(=O)O)ccc23)cc1`: the call in test [1], in test [19], in test [2], in test [3], in test [4] and in test [5] was inactive. Moreover, the molecule was classed as inactive in [6], in test [7], in [8], in [9], in test [10] and in test [11]. The molecule was classed as inactive in test [12], in [14], in test [16], in test [17] and in test [18]. The figures for the half-maximal activity concentration (AC50) in test [13] and in [15] were 50 µM (active) and 22.9 µM (active), respectively.
